Eight sequences from publication PMC7862700, “An all-to-all approach to the identification of sequence-specific readers for epigenetic DNA modifications on cytosine” can be followed below.

What all share (assay): DAPPL (digital affinity profiling via proximity ligation, sequencing); 10 mM Tris-HCl pH 7.5, 50 mM NaCl, 1 mM DTT, 4% glycerol, room temperature, 30 min; GST-TFs on glutathione beads, 16-mer random dsDNA library, 0.1% formaldehyde crosslink after washing; high values mean tight binding
Holding throughout (conditions): protein: recombinant; tags: N-terminal GST; dsDNA, one strand shown

One experiment deals with T1, FLI1 (Homo sapiens, UniProt Q01543 1-452).
T1 sequence: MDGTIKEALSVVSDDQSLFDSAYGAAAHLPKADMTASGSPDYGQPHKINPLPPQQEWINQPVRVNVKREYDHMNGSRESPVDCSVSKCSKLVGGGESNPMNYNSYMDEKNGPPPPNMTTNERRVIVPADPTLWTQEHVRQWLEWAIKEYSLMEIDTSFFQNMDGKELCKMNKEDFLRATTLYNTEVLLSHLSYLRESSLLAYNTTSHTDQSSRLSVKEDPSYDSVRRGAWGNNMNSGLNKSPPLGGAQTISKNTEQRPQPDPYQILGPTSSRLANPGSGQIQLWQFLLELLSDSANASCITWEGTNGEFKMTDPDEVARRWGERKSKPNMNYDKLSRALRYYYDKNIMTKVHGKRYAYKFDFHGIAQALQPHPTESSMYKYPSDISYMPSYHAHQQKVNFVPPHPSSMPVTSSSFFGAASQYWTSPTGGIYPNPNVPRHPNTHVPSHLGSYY
In short, it runs like this: (§1)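 Human transcription factors were made in yeast as GST fusions, captured on glutathione beads and barcoded with DNA. With a tag-only sample included, the pool was incubated with 200 nmole of a random double-stranded 16-mer DNA library in Tris/NaCl/DTT/glycerol buffer at room temperature for 30 min, then crosslinked with 0.1% formaldehyde after washing, ligated by proximity, amplified and sequenced. For binding signal, each hexamer's read frequency for a factor is divided by its frequency for the tag-only sample.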

Another experiment deals with T2, ELK1 (Homo sapiens, UniProt P19419 1-428).
T2 sequence: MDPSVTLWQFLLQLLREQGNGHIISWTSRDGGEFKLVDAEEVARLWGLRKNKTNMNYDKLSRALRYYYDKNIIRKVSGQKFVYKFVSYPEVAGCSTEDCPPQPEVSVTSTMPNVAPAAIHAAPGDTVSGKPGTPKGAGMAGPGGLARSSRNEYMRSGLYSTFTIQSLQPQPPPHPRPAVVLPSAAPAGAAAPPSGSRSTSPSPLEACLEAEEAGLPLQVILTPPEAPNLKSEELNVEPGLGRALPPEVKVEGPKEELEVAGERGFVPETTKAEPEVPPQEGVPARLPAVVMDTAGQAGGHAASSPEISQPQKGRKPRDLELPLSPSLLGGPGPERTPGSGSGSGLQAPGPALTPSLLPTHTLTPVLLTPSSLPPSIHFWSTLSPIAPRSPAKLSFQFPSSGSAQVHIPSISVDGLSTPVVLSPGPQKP
The procedure, abridged: as §1

The target in a further experiment is T3, GABPA (Homo sapiens, UniProt Q06546 1-454).
T3 sequence: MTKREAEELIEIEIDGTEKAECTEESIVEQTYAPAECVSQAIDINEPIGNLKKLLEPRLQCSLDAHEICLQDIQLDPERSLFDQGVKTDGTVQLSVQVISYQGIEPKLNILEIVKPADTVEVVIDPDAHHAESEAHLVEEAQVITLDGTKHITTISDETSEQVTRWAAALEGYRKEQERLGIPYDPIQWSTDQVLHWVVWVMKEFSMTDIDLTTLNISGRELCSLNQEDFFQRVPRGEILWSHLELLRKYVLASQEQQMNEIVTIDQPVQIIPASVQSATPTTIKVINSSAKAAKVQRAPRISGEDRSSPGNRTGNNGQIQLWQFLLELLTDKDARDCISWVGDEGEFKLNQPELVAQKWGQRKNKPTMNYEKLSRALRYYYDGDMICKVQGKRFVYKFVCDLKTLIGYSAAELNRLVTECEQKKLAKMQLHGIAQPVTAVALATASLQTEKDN
In short, it runs like this:
as §1

The next experiment deals with T4, ERG (Homo sapiens, UniProt P11308 1-479).
T4 sequence: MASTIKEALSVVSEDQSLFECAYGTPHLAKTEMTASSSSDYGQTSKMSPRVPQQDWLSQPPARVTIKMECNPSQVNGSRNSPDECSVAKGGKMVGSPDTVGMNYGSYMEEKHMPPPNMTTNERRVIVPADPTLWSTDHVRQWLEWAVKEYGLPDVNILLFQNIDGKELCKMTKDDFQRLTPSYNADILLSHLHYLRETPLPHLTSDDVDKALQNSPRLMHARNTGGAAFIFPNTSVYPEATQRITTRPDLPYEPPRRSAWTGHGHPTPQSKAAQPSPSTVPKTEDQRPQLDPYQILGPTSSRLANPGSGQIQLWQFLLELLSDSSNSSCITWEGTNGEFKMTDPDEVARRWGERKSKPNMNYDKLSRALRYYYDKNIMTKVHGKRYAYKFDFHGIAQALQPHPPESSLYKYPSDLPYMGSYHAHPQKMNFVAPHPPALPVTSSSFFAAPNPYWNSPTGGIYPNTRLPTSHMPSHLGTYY
In short, it runs like this: as §1

A further experiment has as its target ELF1 (Homo sapiens, UniProt P32519 1-619). The procedure, abridged:
as §1

A further experiment has as its target T5, EHF (Homo sapiens, UniProt Q9NZC4 1-300).
T5 sequence: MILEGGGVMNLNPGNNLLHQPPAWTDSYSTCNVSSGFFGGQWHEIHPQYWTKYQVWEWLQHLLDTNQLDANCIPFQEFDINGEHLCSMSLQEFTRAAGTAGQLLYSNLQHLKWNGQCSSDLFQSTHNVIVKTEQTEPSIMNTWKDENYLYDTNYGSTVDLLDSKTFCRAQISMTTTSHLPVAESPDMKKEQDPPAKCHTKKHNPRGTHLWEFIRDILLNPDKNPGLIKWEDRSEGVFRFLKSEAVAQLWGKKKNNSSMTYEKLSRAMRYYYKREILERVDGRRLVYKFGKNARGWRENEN
The procedure, abridged:
as §1

The target in another experiment is SPI1 (Homo sapiens, UniProt P17947 1-270). In short, it runs like this: as §1
The target of the next experiment is SPIB (Homo sapiens, UniProt Q01892 1-262). The procedure, abridged:
as §1

The next experiment has as its target T6, ELK3 (Homo sapiens, UniProt P41970 1-407).
T6 sequence: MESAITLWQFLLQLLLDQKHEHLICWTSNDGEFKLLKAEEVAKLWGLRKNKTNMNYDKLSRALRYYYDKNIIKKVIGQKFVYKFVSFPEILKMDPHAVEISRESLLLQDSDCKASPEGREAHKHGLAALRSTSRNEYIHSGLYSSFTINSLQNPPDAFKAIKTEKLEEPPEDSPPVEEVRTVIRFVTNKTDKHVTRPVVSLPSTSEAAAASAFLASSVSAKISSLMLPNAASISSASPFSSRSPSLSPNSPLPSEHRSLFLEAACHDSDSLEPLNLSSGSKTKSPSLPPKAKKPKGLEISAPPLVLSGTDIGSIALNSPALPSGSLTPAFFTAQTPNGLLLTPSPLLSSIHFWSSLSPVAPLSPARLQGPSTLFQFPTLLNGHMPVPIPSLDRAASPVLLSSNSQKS
The procedure, abridged: as §1

SPIB, sequence (Q01892 whole entry): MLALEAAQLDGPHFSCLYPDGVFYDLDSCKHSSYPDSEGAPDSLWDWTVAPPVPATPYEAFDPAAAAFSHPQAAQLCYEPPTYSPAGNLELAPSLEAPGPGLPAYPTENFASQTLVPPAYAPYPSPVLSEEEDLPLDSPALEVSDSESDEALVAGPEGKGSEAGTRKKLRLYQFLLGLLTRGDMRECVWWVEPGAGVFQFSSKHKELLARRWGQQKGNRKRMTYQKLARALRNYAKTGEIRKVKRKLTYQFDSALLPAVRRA
ELF1, sequence (P32519 whole entry): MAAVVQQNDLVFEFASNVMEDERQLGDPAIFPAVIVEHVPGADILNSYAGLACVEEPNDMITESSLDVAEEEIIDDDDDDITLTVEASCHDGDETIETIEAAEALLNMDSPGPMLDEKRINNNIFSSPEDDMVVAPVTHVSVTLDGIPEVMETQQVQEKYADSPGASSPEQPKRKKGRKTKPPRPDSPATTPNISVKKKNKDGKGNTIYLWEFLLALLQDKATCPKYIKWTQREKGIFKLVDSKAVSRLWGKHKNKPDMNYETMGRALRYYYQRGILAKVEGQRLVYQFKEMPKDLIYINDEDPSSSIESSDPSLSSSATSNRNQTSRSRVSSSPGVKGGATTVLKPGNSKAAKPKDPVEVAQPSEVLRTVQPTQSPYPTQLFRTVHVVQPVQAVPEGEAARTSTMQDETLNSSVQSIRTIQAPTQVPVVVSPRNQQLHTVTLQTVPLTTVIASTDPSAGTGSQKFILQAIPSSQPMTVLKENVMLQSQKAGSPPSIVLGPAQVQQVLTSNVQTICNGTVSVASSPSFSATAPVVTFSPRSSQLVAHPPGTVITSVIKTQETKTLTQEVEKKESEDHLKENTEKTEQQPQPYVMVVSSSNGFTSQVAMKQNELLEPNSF

For the sequence GGTTTA, the binding signal in the experiment with FLI1 was 1.12 fold enrichment (6-mer frequency, TF over GST control); with ELK1 it was 1.01 fold enrichment (6-mer frequency, TF over GST control); with GABPA, 1.05 fold enrichment (6-mer frequency, TF over GST control); in the experiment with ERG, 1.1 fold enrichment (6-mer frequency, TF over GST control); with ELF1 it was 1.02 fold enrichment (6-mer frequency, TF over GST control); in the experiment with EHF it was 1.08 fold enrichment (6-mer frequency, TF over GST control). Further, the binding signal in the experiment with SPI1 was 1.09 fold enrichment (6-mer frequency, TF over GST control); with SPIB it was 1.05 fold enrichment (6-mer frequency, TF over GST control); in the experiment with ELK3 it was 1.07 fold enrichment (6-mer frequency, TF over GST control).

Take GCATTC: the binding signal was 1.15 fold enrichment (6-mer frequency, TF over GST control) with FLI1; 1.16 fold enrichment (6-mer frequency, TF over GST control) with ELK1; 1.18 fold enrichment (6-mer frequency, TF over GST control) with GABPA; 1.12 fold enrichment (6-mer frequency, TF over GST control) with ERG; 1.13 fold enrichment (6-mer frequency, TF over GST control) with ELF1; 1.07 fold enrichment (6-mer frequency, TF over GST control) with EHF. Also, the binding signal with SPI1 is 1.15 fold enrichment (6-mer frequency, TF over GST control); with SPIB, 1.12 fold enrichment (6-mer frequency, TF over GST control); with ELK3 it was 1.03 fold enrichment (6-mer frequency, TF over GST control).

In the case of TGCCCC, the binding signal with FLI1 was 1.13 fold enrichment (6-mer frequency, TF over GST control); with ELK1 it was 1.2 fold enrichment (6-mer frequency, TF over GST control); in the experiment with GABPA, 1.27 fold enrichment (6-mer frequency, TF over GST control); in the experiment with ERG, 1.28 fold enrichment (6-mer frequency, TF over GST control); in the experiment with ELF1, 1.27 fold enrichment (6-mer frequency, TF over GST control); with EHF it was 1.32 fold enrichment (6-mer frequency, TF over GST control). In addition, the binding signal with SPI1 is 1.31 fold enrichment (6-mer frequency, TF over GST control); with SPIB, 1.13 fold enrichment (6-mer frequency, TF over GST control); in the experiment with ELK3, 1.18 fold enrichment (6-mer frequency, TF over GST control).

TGTCCG: the binding signal with FLI1 is 1.47 fold enrichment (6-mer frequency, TF over GST control); in the experiment with ELK1 it was 1.42 fold enrichment (6-mer frequency, TF over GST control); with GABPA, 1.48 fold enrichment (6-mer frequency, TF over GST control); with ERG it was 1.58 fold enrichment (6-mer frequency, TF over GST control); with ELF1, 1.41 fold enrichment (6-mer frequency, TF over GST control); with EHF, 1.42 fold enrichment (6-mer frequency, TF over GST control). Besides, the binding signal is 1.2 fold enrichment (6-mer frequency, TF over GST control) in the experiment with SPI1; 1.56 fold enrichment (6-mer frequency, TF over GST control) with SPIB; 1.39 fold enrichment (6-mer frequency, TF over GST control) with ELK3.

Consider TTTCTG, for which the binding signal with FLI1 is 1.4 fold enrichment (6-mer frequency, TF over GST control); with ELK1 it was 1.35 fold enrichment (6-mer frequency, TF over GST control); with GABPA it was 1.36 fold enrichment (6-mer frequency, TF over GST control); with ERG, 1.33 fold enrichment (6-mer frequency, TF over GST control); with ELF1, 1.34 fold enrichment (6-mer frequency, TF over GST control); with EHF, 1.38 fold enrichment (6-mer frequency, TF over GST control). In addition, the binding signal with SPI1 was 1.42 fold enrichment (6-mer frequency, TF over GST control); with SPIB, 1.3 fold enrichment (6-mer frequency, TF over GST control); in the experiment with ELK3, 1.46 fold enrichment (6-mer frequency, TF over GST control).

In the case of CCGGCA, the binding signal is 1.38 fold enrichment (6-mer frequency, TF over GST control) in the experiment with FLI1; 1.37 fold enrichment (6-mer frequency, TF over GST control) with ELK1; 1.39 fold enrichment (6-mer frequency, TF over GST control) with GABPA; 1.53 fold enrichment (6-mer frequency, TF over GST control) in the experiment with ERG; 1.29 fold enrichment (6-mer frequency, TF over GST control) with ELF1; 1.4 fold enrichment (6-mer frequency, TF over GST control) with EHF. Moreover, the binding signal is 1.44 fold enrichment (6-mer frequency, TF over GST control) with SPI1; 1.53 fold enrichment (6-mer frequency, TF over GST control) in the experiment with SPIB; 1.5 fold enrichment (6-mer frequency, TF over GST control) with ELK3.

Consider GTTACT, for which the binding signal is 1.25 fold enrichment (6-mer frequency, TF over GST control) with FLI1; 1.28 fold enrichment (6-mer frequency, TF over GST control) with ELK1; 1.13 fold enrichment (6-mer frequency, TF over GST control) in the experiment with GABPA; 1.33 fold enrichment (6-mer frequency, TF over GST control) with ERG; 1.22 fold enrichment (6-mer frequency, TF over GST control) with ELF1; 1.37 fold enrichment (6-mer frequency, TF over GST control) with EHF. Besides, the binding signal with SPI1 was 1.3 fold enrichment (6-mer frequency, TF over GST control); with SPIB it was 1.23 fold enrichment (6-mer frequency, TF over GST control); with ELK3, 1.31 fold enrichment (6-mer frequency, TF over GST control).

On to TCTACA, for which the binding signal with FLI1 was 1.12 fold enrichment (6-mer frequency, TF over GST control); with ELK1, 1.17 fold enrichment (6-mer frequency, TF over GST control); with GABPA, 1.19 fold enrichment (6-mer frequency, TF over GST control); in the experiment with ERG it was 1.23 fold enrichment (6-mer frequency, TF over GST control); with ELF1, 1.28 fold enrichment (6-mer frequency, TF over GST control); with EHF, 1.25 fold enrichment (6-mer frequency, TF over GST control). The binding signal was 1.14 fold enrichment (6-mer frequency, TF over GST control) in the experiment with SPI1; 1.18 fold enrichment (6-mer frequency, TF over GST control) with SPIB; 1.23 fold enrichment (6-mer frequency, TF over GST control) with ELK3.
